We go through 40 molecules from PubChem BioAssay AID1970 (National Center for Advancing Translational Sciences (NCATS), 2009).

Results filed as inconclusive are left out. Values without a mark were called inactive. Calls of active or inactive are those of the source. Calls come from the whole dose curve; as a rule, active = well fitted inhibition curve with a large enough effect; inconclusive = small, poorly fitted or top-dose-only effect; inactive = flat fitted curve, though single readings scatter.

Dual specificity protein kinase CLK4 (Homo sapiens), sequence (Q9HAZ1 whole entry, looked up): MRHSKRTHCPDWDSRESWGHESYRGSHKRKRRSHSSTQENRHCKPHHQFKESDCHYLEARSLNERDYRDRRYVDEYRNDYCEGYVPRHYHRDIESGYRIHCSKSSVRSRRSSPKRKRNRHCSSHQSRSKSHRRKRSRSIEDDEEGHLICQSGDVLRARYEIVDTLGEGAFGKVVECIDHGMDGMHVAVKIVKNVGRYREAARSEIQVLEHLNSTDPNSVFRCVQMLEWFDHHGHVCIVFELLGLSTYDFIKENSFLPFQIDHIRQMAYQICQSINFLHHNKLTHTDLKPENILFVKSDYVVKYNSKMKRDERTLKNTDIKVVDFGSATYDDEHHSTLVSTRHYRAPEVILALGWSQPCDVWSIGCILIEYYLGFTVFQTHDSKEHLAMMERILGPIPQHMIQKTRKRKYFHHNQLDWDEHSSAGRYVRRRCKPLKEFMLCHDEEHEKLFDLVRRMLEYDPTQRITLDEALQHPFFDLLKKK

The assay concerns the target Dual specificity protein kinase CLK4 (Homo sapiens) (UniProt Q9HAZ1). Description: Confirmation Assay for Inhibitors of CDC-like Kinase 4 (Kinase-Glo Assay). To be noted: recombinant Clk4, Kinase-Glo ATP depletion luminescence; series mostly up to 47.7 µM; activity, negative = inhibition: at the top concentration. As for the experimental part: NIH Molecular Libraries Probe Production Centers Network [MLPCN] NIH Chemical Genomics Center [NCGC] MLPCN Grant: 1R03MH084827-01 Assay Submitter (PI): Tom Misteli NCGC Assay Overview: Clk4 (Invitrogen, cat# PV3839) was assayed using ATP and the RS repeat peptide (AnaSpec cat # 61722) as substrates. Following the Clk4 reaction, the remaining ATP levels were detected using Promega Kinase-Glo technology wherein the remaining ATP from the kinase reaction is detected using Ultra-Glo luciferase and D-luciferin which generates a bioluminescence signal from the ATP.
NCGC Assay Protocol Summary: Two uL/well of substrate-buffer solution (100 uM RS peptide, 1 uM ATP, 25 mM Tris pH7.5, 10 mM MgCl2, 0.5 mM EGTA, 2.5 mM DTT, 0.01% Triton X-100 final concentration) was dispensed into 1536-well, assay plates (Greiner, solid white medium-binding plates) with Aurora Discovery BioRAPTR Flying Reagent Dispenser (FRD; Beckton-Dickenson). Using a Kalypsys pin tool equipped with a 1536-pin tool, 23 nL of compound solution was transferred to the assay plate. One uL/ well Clk4-buffer solution (25 nM Clk4, 25 mM Tris pH 7.5, 10 mM MgCl2, 0.5 mM EGTA, 2.5 mM DTT, 0.01% Triton X-100, final concentrations) was then added using the FRD yielding a total kinase reaction volume of 3 uL/ well. After 4.5 hours of room temperature incubation, 3 uL Kinase-Glo reagent was added for a final assay volume of 6 uL/ well. Luminescence was detected with the ViewLux plate reader (Perkin Elmer, Waltham, MA) after 5 min incubation using a 5 second exposure time and 2x binning.
For orientation: Kinase-Glo reads ATP consumption through a luciferase reaction.
In the case of `Fc1cccc(CNc2ncnc3ccc(-c4ccoc4)cc23)c1`, the Potency was 3160 nM (active).
Regarding `COc1cccc(-c2ccc3ncnc(NCc4cccs4)c3c2)c1`, the Potency is 519 nM (active).
The same measure, in the same setting: the value for `Cc1nc(C)c(-c2ccc3ncnc(NCc4ncc[nH]4)c3c2)s1` was 1840 nM (active).
Same read-out and setting: then `CCOC(=O)c1ccoc1-c1ccc2ncnc(NCCc3cnc[nH]3)c2c1`, with 23200 nM (active).
The same measure, in the same setting: then `c1cncc(-c2ccc3ncnc(NCc4cccs4)c3c2)c1`, with 3980 nM (active).
In the case of `Cc1csc(CNc2ncnc3ccc(-c4ccco4)cc23)c1`, the “activity, negative = inhibition” value was -2.38%.
For `c1cncc(CNc2ncnc3ccc(-c4cccnc4)cc23)c1`, the Potency was 7940 nM (active).
The same measure, in the same setting: then `Fc1cccc(CNc2ncnc3ccc(-c4cccc(Cl)c4)cc23)c1`, with 7080 nM (active).
Consider `Cc1ccsc1CNc1ncnc2ccc(-c3ccc4c(c3)OCO4)cc12`, for which the Potency is 33.6 nM (active).
With `c1nc(NCCc2cnc[nH]2)c2ccc(-c3ccc4c(c3)OCO4)cc2n1`, the Potency was 10600 nM (active).
The same measure, in the same setting: then `CN1CCCC1CCNc1ncnc2ccc(-c3ccc4c(c3)OCO4)cc12` (stereo not given), with 923 nM (active).
On to `c1nc(NCc2ccc3c(c2)OCO3)c2cc(-c3ccc4c(c3)OCCO4)ccc2n1`, for which the Potency was 2240 nM (active).
Same read-out and setting: the value for `c1cncc(CNc2ncnc3ccc(-c4ccoc4)cc23)c1` was 631 nM (active).
For the molecule `Cc1cccc(CNc2ncnc3ccc(-c4ccccc4Cl)cc23)c1`, the Potency is 12600 nM (active).
As for `CC(C)(C)CNc1ncnc2ccc(-c3ccc4c(c3)OCO4)cc12`, the Potency is 32.4 nM (active).
For the molecule `Cc1cccc(CNc2ncnc3ccc(-c4ccc5c(c4)OCCO5)cc23)c1`, the Potency is 501 nM (active).
On the same count and under the same terms, the value for `Cc1ccc(CNc2ncnc3ccc(-c4ccoc4)cc23)o1` was 519 nM (active).
Still for that read-out and setting: the value for `CCN(CCc1cn(C)cn1)c1ncnc2ccc(-c3ccc4c(c3)OCO4)cc12` was 519 nM (active); that for `c1c[nH]c(CNc2ncnc3ccc(-c4ccc5c(c4)OCO5)cc23)n1` was 94.7 nM (active); that for `c1coc(-c2ccc3ncnc(NCc4cccs4)c3c2)c1` was 823 nM (active).
On the same count and under the same terms, then `Cc1nc(C)c(-c2ccc3ncnc(NCCc4cnc[nH]4)c3c2)s1`, with 3680 nM (active).
In the case of `Clc1ccccc1-c1ccc2ncnc(NCc3cccnc3)c2c1`, the Potency was 10000 nM (active).
`OCc1ccc(-c2ccc3ncnc(NCCc4cnc[nH]4)c3c2)o1`: the Potency was 733 nM (active).
Consider `Cc1nc(CNc2ncnc3ccc(-c4ccc5c(c4)OCO5)cc23)cs1`, for which the Potency was 47.5 nM (active).
In the case of `CCN(Cc1sccc1C)c1ncnc2ccc(-c3ccc4c(c3)OCO4)cc12`, the Potency was 146 nM (active).
Same read-out and setting: the value for `Cc1occc1-c1ccc2ncnc(NCc3ncc[nH]3)c2c1` was 463 nM (active); that for `Cc1nc(CN(C)c2ncnc3cc(-c4ccc5c(c4)OCO5)ccc23)cs1` was 5330 nM (active).
Take `Clc1ccccc1-c1ccc2ncnc(NCc3cccs3)c2c1`: the Potency is 7940 nM (active).
As for `Cc1nc(CNc2ncnc3ccc(-c4ccoc4C)cc23)cs1`, the Potency is 823 nM (active).
As to `CCOC(=O)c1ccoc1-c1ccc2ncnc(NCc3ncc[nH]3)c2c1`, the Potency was 10400 nM (active).
As to `CCCN(Cc1cccs1)c1ncnc2ccc(-c3ccc4c(c3)OCO4)cc12`, the Potency was 116 nM (active).
Regarding `CC(Nc1ncnc2ccc(-c3ccc4c(c3)OCO4)cc12)c1ccco1` (stereo not given), the Potency was 119 nM (active).
`Cc1cccc(CNc2ncnc3ccc(-c4cccnc4)cc23)c1`: the Potency was 3550 nM (active).
Same read-out and setting: the value for `O=C(O)c1ccc(-c2ccc3ncnc(NCCc4cnc[nH]4)c3c2)o1` was 923 nM (active); that for `Cc1cc(CNc2ncnc3ccc(-c4ccc5c(c4)OCO5)cc23)c(C)o1` was 119 nM (active).
Regarding `Cc1csc(CNc2ncnc3ccc(-c4cccc(Cl)c4)cc23)c1`, the Potency was 7940 nM (active).
Consider `Cc1cccc(-c2ccc3ncnc(NCc4cccc(F)c4)c3c2)c1`, for which the Potency is 4470 nM (active).
For the molecule `Cc1csc(CNc2ncnc3ccc(-c4ccc5c(c4)OCO5)cc23)n1`, the Potency is 37.7 nM (active).
The same measure, in the same setting: then `Cc1nc(CNc2ncnc3ccc(-c4sc(C)nc4C)cc23)cs1`, with 1640 nM (active).
With `c1cncc(CNc2ncnc3ccc(-c4ccc5c(c4)OCO5)cc23)c1`, the Potency is 100 nM (active).
